The supplement of paper PMC11732987, “Enantioselective OTUD7B fragment discovery through chemoproteomics screening and high-throughput optimisation” (Communications Chemistry, 2025)

How the values were obtained:
Assay in all cases: log2 ratio of Biotin-Ahx-Ub-VS probe labelling (fragment/DMSO); higher = less target engagement (more negative = stronger competition), active = hit call of the paper (q ≤ 0.05, log2 ratio ≤ -1)
Details in all cases: compound concentration: 200 uM; treatment time: 3 h
USP34 = USP34 (UniProt Q70CQ2)
Procedure, shortened: (§1)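 Each value is an average log2 ratio of fragment to vehicle, tested by unpaired t-test. The underlying Spectronaut label-free quantities were global-median-normalised, and only proteins with ≥2 unique peptides were included. Triplicate HEK293T lysate samples (495 µg) were exposed to fragment at 200 µM or vehicle for 3 h, then to Biotin-Ahx-Ub-VS at 0.5 µM final for 1 h, before NeutrAvidin enrichment of labelled DUBs, LysC and trypsin digestion, and diaPASEF LC-MS/MS.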

USP36 = molecular target: T1, USP36 (UniProt Q9P275)
T1 sequence (whole entry): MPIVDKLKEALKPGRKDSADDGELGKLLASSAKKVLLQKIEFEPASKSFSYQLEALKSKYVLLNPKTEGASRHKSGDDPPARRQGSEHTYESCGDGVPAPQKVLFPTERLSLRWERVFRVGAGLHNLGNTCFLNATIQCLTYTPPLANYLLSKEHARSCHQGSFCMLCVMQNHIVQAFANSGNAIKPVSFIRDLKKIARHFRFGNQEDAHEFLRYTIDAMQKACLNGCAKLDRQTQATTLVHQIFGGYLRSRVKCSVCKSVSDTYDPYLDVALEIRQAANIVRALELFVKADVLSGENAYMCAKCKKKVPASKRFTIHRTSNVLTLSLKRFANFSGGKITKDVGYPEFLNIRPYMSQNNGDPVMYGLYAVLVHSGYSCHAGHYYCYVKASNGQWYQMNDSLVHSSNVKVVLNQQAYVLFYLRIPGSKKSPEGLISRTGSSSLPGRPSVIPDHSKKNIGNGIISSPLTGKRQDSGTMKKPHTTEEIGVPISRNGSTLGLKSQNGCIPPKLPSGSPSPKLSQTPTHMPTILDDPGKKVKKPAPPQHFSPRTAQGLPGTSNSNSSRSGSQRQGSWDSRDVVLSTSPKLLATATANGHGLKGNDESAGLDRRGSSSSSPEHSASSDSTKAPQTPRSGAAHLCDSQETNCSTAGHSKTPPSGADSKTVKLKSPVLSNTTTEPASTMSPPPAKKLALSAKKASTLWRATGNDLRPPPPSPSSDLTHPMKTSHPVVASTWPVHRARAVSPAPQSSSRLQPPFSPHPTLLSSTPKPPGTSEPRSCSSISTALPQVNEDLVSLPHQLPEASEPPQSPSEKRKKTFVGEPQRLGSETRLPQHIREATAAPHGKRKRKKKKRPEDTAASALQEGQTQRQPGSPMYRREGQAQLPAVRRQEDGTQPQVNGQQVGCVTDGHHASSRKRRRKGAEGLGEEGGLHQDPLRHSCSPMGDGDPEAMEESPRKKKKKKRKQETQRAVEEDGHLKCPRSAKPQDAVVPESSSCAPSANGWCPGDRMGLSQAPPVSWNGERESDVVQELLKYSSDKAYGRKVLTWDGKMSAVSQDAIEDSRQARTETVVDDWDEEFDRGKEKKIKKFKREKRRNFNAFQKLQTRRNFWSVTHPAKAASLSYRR
Procedure, shortened: as §1

USP38 = molecular target: T2, USP38 (UniProt Q8NB14)
T2 sequence (whole entry): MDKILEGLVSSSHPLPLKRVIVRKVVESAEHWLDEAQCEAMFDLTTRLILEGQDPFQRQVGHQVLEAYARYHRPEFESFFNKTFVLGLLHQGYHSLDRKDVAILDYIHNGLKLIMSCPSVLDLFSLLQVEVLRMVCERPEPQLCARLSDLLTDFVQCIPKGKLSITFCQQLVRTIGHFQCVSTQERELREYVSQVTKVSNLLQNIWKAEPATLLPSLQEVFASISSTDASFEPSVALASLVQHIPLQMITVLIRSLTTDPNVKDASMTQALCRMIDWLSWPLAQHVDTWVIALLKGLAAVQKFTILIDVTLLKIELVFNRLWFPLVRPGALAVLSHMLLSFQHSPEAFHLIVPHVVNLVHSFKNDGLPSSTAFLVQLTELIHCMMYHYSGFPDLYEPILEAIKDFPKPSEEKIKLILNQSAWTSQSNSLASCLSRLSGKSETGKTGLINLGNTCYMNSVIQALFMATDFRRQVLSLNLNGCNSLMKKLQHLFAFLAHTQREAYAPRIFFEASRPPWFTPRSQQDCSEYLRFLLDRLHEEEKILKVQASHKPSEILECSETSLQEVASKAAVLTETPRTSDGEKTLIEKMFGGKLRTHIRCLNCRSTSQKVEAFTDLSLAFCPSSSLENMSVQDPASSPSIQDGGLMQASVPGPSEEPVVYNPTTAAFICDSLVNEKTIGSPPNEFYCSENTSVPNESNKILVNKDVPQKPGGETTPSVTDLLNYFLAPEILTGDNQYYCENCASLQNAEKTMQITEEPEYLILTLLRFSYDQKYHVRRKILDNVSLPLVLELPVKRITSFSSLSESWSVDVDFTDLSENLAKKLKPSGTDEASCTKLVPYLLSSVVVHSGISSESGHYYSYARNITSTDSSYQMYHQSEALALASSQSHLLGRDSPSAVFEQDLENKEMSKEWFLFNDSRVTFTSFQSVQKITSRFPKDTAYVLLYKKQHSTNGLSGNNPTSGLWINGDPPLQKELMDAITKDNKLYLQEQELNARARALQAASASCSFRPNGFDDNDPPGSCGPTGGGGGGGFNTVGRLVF
Procedure, shortened: as §1

USP39 = molecular target: T3, USP39 (UniProt Q53GS9)
T3 sequence (whole entry): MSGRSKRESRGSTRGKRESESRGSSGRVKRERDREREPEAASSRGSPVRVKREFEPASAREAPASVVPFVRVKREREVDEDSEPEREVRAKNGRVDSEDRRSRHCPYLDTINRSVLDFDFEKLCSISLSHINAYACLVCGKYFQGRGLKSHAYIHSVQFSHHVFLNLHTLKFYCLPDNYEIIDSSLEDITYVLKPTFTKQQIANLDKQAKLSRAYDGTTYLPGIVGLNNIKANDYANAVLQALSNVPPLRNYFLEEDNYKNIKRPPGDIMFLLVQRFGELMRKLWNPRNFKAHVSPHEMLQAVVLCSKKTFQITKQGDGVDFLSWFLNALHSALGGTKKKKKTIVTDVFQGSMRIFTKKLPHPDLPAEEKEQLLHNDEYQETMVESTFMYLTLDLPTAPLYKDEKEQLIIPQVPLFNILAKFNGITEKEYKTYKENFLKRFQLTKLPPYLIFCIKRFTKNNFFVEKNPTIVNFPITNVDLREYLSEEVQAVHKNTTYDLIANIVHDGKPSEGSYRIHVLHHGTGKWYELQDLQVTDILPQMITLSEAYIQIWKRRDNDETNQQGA
Procedure, shortened: as §1

USP4 = molecular target: T4, USP4 (UniProt Q13107)
T4 sequence (whole entry): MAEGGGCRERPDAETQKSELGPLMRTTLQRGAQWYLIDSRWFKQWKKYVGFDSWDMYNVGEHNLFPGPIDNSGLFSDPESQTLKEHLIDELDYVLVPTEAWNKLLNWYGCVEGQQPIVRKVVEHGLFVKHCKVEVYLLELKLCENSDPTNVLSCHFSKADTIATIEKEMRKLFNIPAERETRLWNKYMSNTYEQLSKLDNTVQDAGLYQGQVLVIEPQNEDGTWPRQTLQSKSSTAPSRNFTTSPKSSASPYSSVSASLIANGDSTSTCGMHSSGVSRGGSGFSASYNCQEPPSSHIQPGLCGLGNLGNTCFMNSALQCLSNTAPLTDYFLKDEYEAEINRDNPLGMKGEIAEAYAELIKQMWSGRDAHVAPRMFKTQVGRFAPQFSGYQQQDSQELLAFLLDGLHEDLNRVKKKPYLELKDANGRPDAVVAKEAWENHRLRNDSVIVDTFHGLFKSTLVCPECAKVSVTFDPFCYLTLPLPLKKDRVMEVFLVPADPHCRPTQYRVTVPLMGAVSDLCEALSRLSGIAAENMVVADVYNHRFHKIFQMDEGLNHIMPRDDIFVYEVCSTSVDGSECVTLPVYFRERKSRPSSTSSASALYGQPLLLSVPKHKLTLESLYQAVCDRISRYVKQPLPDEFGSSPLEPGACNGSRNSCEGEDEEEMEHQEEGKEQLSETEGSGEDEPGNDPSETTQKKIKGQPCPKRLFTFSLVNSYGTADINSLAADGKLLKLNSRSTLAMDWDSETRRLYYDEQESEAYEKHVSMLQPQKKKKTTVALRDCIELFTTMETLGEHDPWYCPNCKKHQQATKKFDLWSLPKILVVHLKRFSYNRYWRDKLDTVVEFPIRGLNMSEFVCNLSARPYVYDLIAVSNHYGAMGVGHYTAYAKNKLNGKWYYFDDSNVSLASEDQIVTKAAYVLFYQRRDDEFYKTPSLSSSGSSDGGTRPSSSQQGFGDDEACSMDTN
Procedure, shortened: as §1

Measured: log2 ratio of Biotin-Ahx-Ub-VS probe labelling

Sequence of USP34 (Q70CQ2 whole entry, the tested form may be a part): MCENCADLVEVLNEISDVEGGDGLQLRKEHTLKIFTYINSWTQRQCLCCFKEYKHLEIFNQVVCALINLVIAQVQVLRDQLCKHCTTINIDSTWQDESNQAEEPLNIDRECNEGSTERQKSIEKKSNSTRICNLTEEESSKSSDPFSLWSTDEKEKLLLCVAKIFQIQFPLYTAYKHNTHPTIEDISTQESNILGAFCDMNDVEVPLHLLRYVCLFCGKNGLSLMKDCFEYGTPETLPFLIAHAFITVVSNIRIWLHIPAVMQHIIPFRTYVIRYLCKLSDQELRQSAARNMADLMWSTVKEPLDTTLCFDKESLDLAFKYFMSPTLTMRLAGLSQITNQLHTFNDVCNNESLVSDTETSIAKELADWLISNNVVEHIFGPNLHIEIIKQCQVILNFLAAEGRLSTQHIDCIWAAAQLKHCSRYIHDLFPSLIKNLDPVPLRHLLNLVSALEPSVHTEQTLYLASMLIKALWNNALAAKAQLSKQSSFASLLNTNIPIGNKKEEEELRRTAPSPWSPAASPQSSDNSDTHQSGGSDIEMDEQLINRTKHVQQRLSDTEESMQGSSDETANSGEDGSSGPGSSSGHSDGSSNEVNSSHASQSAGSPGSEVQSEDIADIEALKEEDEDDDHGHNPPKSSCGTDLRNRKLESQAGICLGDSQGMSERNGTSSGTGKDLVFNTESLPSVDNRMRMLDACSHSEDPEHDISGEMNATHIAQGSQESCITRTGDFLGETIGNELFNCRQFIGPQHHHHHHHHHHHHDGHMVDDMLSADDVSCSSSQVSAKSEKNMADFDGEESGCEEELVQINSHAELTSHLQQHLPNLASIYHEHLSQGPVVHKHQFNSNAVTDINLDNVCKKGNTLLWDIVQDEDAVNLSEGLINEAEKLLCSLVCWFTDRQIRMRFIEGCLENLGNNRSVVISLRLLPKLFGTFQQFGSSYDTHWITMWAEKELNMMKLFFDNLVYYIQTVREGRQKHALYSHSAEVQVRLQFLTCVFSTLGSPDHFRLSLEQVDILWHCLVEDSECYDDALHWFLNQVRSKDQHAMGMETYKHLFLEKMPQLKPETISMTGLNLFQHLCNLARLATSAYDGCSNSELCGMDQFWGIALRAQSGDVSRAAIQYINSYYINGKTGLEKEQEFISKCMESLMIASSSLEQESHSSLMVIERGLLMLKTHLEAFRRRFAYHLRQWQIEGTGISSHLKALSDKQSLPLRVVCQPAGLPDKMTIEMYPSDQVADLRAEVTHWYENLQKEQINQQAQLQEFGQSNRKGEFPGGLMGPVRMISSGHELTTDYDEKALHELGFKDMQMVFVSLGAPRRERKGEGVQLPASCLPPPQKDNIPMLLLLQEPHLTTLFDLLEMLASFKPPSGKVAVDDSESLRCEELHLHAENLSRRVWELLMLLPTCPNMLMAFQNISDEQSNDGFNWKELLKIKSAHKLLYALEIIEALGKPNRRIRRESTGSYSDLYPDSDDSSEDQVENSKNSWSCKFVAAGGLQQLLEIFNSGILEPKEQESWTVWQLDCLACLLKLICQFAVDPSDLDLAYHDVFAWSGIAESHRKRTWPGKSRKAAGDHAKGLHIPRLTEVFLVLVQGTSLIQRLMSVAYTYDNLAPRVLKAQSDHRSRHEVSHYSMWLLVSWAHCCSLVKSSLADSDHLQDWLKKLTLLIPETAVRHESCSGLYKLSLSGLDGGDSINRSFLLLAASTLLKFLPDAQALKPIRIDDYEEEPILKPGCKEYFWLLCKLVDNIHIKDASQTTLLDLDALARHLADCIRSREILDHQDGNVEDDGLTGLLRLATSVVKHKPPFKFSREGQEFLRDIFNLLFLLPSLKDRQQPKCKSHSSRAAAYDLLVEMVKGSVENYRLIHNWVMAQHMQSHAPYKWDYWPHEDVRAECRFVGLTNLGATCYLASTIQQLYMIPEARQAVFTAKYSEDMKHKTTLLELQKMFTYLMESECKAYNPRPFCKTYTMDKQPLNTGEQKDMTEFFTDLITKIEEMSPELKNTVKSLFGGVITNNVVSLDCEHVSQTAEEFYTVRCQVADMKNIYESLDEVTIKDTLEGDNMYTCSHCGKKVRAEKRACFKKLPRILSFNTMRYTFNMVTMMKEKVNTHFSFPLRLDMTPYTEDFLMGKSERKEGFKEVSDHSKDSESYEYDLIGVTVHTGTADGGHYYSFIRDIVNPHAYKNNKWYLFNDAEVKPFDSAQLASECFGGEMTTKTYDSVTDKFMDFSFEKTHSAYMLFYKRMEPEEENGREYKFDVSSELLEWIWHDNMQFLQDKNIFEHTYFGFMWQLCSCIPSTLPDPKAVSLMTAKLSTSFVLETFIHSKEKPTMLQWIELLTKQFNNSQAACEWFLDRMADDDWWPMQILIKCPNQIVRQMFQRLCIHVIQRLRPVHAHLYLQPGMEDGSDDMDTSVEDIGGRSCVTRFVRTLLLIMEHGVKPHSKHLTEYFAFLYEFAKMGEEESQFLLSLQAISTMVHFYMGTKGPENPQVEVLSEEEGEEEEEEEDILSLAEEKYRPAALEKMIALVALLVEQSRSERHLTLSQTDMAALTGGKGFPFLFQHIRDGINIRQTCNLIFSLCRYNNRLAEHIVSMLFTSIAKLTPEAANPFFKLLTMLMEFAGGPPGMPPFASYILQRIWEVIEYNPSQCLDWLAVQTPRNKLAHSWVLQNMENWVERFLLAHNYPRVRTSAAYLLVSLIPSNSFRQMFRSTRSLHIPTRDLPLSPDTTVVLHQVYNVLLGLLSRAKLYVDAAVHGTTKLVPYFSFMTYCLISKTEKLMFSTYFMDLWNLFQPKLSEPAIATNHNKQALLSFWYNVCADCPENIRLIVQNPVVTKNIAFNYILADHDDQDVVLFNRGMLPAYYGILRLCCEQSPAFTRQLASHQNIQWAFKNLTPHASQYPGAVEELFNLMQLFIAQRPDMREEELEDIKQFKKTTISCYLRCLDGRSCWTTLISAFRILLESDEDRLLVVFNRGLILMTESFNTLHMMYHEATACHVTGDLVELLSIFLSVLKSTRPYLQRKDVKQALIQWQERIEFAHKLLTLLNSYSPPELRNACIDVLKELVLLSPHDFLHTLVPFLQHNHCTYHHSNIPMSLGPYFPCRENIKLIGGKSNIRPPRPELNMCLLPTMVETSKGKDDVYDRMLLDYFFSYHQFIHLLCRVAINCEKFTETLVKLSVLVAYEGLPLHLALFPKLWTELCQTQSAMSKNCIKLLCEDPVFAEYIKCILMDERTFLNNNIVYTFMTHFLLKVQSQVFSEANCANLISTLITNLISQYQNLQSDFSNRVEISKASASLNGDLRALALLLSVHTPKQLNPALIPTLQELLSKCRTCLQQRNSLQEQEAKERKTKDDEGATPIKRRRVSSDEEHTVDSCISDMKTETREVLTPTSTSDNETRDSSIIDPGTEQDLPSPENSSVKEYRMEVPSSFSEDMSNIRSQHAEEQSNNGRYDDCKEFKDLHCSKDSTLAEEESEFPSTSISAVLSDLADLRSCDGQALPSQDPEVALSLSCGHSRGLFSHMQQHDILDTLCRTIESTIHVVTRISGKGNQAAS

O=C(CCl)N1CCC(c2nc3ccccc3o2)CC1
inactive: USP34 -0.0485 | USP36 -0.24 | USP38 -0.183 | USP39 0.016 | USP4 -0.231
